According to PubChem BioAssay AID720593 (Broad Institute, 2013):
Entries with a potency or affinity are not part of this list. Values without a mark were called inactive.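 The calls were made as follows: active = falling viability curve whose half-maximal potency lies within twice the top valid tested dose; inconclusive = flat curve with moderate signal loss, or unreliable curve fit; inactive = the rest.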

Test: HeLa cell cytotoxicity, dose response, cytotoxicity control, CellTiter-Glo luminescence, dry powder, set 2 (AID 720593)
Conditions: HeLa viability, ATP luminescence (CellTiter-Glo), 72 h; series mostly up to 26 µM; activity change, negative = cytotoxicity: at the top concentration

Structure (SMILES)	activity change, negative = cytotoxicity [%]
CC1CCN(S(=O)(=O)c2ccc(C(=O)Nc3nnc(-c4ccco4)o3)cc2)CC1	-8.21
Cc1ccc(C(=O)Nc2nc(-c3ccccn3)cs2)cc1S(=O)(=O)N1CCOCC1	-20.5
Cc1ccc(S(=O)(=O)CCc2nnc(NC(=O)c3ccccc3)s2)cc1	9.52
O=C(CSc1ccc(-c2ccccn2)nn1)NC1CCCCC1	-4.79
O=C(Nc1nnc(C2=COCCO2)o1)c1ccc(S(=O)(=O)N2CCCCC2)cc1	4.4
O=C(CSc1ccc(-c2ccccn2)nn1)Nc1nccs1	14.7
CC1CC(C)CN(S(=O)(=O)c2ccc(C(=O)Nc3nnc(C4=COCCO4)o3)cc2)C1 (centres undefined)	-4.18
O=C(CSc1ccc(-c2ccccn2)nn1)N1CCCC1	11.2
COC(=O)c1ccc(NC(=O)CSc2ccc(-c3ccccn3)nn2)cc1	1.05
Cc1nnc(NC(=O)c2ccc(S(=O)(=O)N3CCCCC3)cc2)o1	-7.03
Cc1cccc(NC(=O)CSc2ccc(-c3ccccn3)nn2)c1C	-4.71
CC1CCN(S(=O)(=O)c2ccc(C(=O)Nc3nnc(-c4ccno4)o3)cc2)CC1	1.92
CC1CCN(S(=O)(=O)c2ccc(C(=O)Nc3nnc(-c4ccccc4)o3)cc2)CC1	-4.04
Cc1ccc(C(=O)Nc2nc(-c3ccccc3)cs2)o1	-0.187
CC1CCN(S(=O)(=O)c2ccc(C(=O)Nc3nnc(-c4cccs4)o3)cc2)CC1	-2.78
CC1CCN(S(=O)(=O)c2ccc(C(=O)Nc3nnc(C4=COCCO4)o3)cc2)CC1	-9.8
CC1CCCN(S(=O)(=O)c2ccc(C(=O)Nc3nnc(C4=COCCO4)o3)cc2)C1 (centres undefined)	-11.9
COC(=O)Cc1cc(=O)n(-c2nc3ccccc3[nH]2)[nH]1	-4.65
CC(C)Cc1nnc(NC(=O)c2cccc(S(=O)(=O)N3CCOCC3)c2)s1	3.1
FC(F)(F)c1cc(-c2nn[nH]n2)cc(C(F)(F)F)c1	-1.54
O=C(Nc1nc(-c2ccncc2)cs1)c1ccco1	-8.49
CC1CCN(S(=O)(=O)c2ccc(C(=O)Nc3nnc(C4CC4)o3)cc2)CC1	-7.15
CC1CCN(S(=O)(=O)c2ccc(C(=O)Nc3nnc(-c4ccccn4)o3)cc2)CC1	-1
Cc1c(C(=O)N(C)C)sc2nc(-c3ccccn3)[nH]c(=O)c12	3.77
